# Source: PubChem BioAssay (Tox21)
# Values joined by “and” are separate entries in the source; they are usually repeats but may differ in a detail not shown here. Equal values may be shown once. Records with an inconclusive call do not appear. Where a call stands in place of a potency, no number is given. Some compounds were tested as several samples or in several runs, with calls that do not always agree. Active and inactive are the calls of the source. Calls come from the whole dose curve; as a rule, active = well fitted curve in the direction sought with a large enough effect in the repeat runs; inconclusive = weak or mixed curves; inactive = no such curve, though single readings can be large; an effect the other way counts as inactive or inconclusive.
# Tests used:
# [1] = qHTS RealTime-Glo MT Cell Viability Assay in HepG2 cells - 40 hour (AID 1224870); settings: RealTime-Glo luminescence; series mostly up to 76.8 µM; note: nearly all actives have a fitted effect of over 50% in size; note: potency is the fitted concentration of half-maximal effect
# In short: (§1)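 Real-time viability: cells seeded at 600 per well together with NanoLuc and cell-permeant prosubstrate, compounds added after 5 h incubation. Luminescence tracked at 0, 8, 16, 24, 32 and 40 h of exposure.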
# [2] = A CellTox Green Cytotoxicity Assay to monitor cytotoxicity in HEK293 cells - 40 hour (AID 1224871); settings: CellTox Green fluorescence; series mostly up to 76.8 µM; note: nearly all actives have a fitted effect of over 45% in size; note: potency is the fitted concentration of half-maximal effect
# In short: (§2)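 Dead-cell fluorescence measured kinetically: asymmetric cyanine dye, HEK293, 600 cells/well, 5 h settle, 23 nL cpd/DMSO, 37 C, reads 0–40 h every 8 h.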
# [3] = qHTS RealTime-Glo MT Cell Viability Assay in HEK293 cells - 16 hour (AID 1224872); settings: RealTime-Glo luminescence; series mostly up to 76.8 µM; note: top concentration of the series differs between compounds; nearly all actives have a fitted effect of over 50% in size
# In short: (§3)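 Nonlytic real-time viability readout: viable cells convert prosubstrate to NanoLuc substrate, giving luminescence proportional to live cell number. HEK293, 600 cells/well, compound added after 5 h, continuous culture at 37 C.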
# [4] = qHTS RealTime-Glo MT Cell Viability Assay in HepG2 cells - 8 hour (AID 1224873); settings: RealTime-Glo luminescence; series mostly up to 76.8 µM; note: nearly all actives have a fitted effect of over 55% in size
# In short: as §1
# [5] = qHTS RealTime-Glo MT Cell Viability Assay in HEK293 cells - 40 hour (AID 1224874); settings: RealTime-Glo luminescence; max response: stronger effect = lower value; note: nearly all actives have a fitted effect of over 50% in size; note: potency is the fitted concentration of half-maximal effect
# In short: (§4)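 600 HEK293 cells per well, dispensed already mixed with RealTime-Glo MT reagents. Compound dosing came 5 h later. The same wells were read for luminescence at 0, 8, 16, 24, 32 and 40 h of exposure at 37 C.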
# [6] = A CellTox Green Cytotoxicity Assay to monitor cytotoxicity in HepG2 cells - 16 hour (AID 1224876); settings: CellTox Green fluorescence; series mostly up to 76.8 µM; note: nearly all actives have a fitted effect of over 45% in size; note: potency is the fitted concentration of half-maximal effect
# In short: (§5)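 First, HepG2 cells (600/well) mixed with reagent were plated; second, after 5 h at 37 C they received compounds via pintool; third, fluorescence was measured at 0 h through 40 h at 8 h intervals.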
# [7] = qHTS RealTime-Glo MT Cell Viability Assay in HepG2 cells - 32 hour (AID 1224877); settings: RealTime-Glo luminescence; series mostly up to 76.8 µM; note: nearly all actives have a fitted effect of over 55% in size
# In short: (§6)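 Luminescence read-out: viable HepG2 cells reduce a prosubstrate to a NanoLuc substrate, giving a signal proportional to live cell number. Reads taken at 0, 8, 16, 24, 32 and 40 h of compound exposure at 37 C.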
# [8] = A CellTox Green Cytotoxicity Assay to monitor cytotoxicity in HepG2 cells - 24 hour (AID 1224878); settings: CellTox Green fluorescence; series mostly up to 76.8 µM; note: nearly all actives have a fitted effect of over 45% in size; note: potency is the fitted concentration of half-maximal effect
# In short: as §5
# [9] = A CellTox Green Cytotoxicity Assay to monitor cytotoxicity in HepG2 cells - 40 hour (AID 1224879); settings: CellTox Green fluorescence; series mostly up to 76.8 µM; note: nearly all actives have a fitted effect of over 40% in size; note: potency is the fitted concentration of half-maximal effect
# In short: as §5
# [10] = qHTS RealTime-Glo MT Cell Viability Assay in HEK293 cells - 0 hour (AID 1224880); settings: RealTime-Glo luminescence; series mostly up to 76.8 µM; note: nearly all actives have a fitted effect of over 45% in size; note: potency is the fitted concentration of half-maximal effect
# In short: as §4
# [11] = A CellTox Green Cytotoxicity Assay to monitor cytotoxicity in HEK293 cells - 32 hour (AID 1224881); settings: CellTox Green fluorescence; series mostly up to 76.8 µM; note: nearly all actives have a fitted effect of over 40% in size; note: potency is the fitted concentration of half-maximal effect
# In short: as §2
# [12] = A CellTox Green Cytotoxicity Assay to monitor cytotoxicity in HepG2 cells - 0 hour (AID 1224882); settings: CellTox Green fluorescence; series mostly up to 76.8 µM; note: nearly all actives have a fitted effect of over 35% in size; note: potency is the fitted concentration of half-maximal effect
# In short: as §5
# [13] = A CellTox Green Cytotoxicity Assay to monitor cytotoxicity in HepG2 cells - 32 hour (AID 1224883); settings: CellTox Green fluorescence; series mostly up to 76.8 µM; note: nearly all actives have a fitted effect of over 50% in size; note: potency is the fitted concentration of half-maximal effect
# In short: as §5
# [14] = A CellTox Green Cytotoxicity Assay to monitor cytotoxicity in HEK293 cells - 8 hour (AID 1224884); settings: CellTox Green fluorescence; series mostly up to 76.8 µM; note: nearly all actives have a fitted effect of over 35% in size; note: potency is the fitted concentration of half-maximal effect
# In short: as §2
# [15] = qHTS RealTime-Glo MT Cell Viability Assay in HepG2 cells - 16 hour (AID 1224885); settings: RealTime-Glo luminescence; series mostly up to 76.8 µM; note: nearly all actives have a fitted effect of over 50% in size
# In short: as §6
# [16] = qHTS RealTime-Glo MT Cell Viability Assay in HEK293 cells - 24 hour (AID 1224886); settings: RealTime-Glo luminescence; series mostly up to 76.8 µM
# In short: as §3
# [17] = qHTS RealTime-Glo MT Cell Viability Assay in HEK293 cells - 8 hour (AID 1224887); settings: RealTime-Glo luminescence; series mostly up to 76.8 µM; note: nearly all actives have a fitted effect of over 50% in size; note: potency is the fitted concentration of half-maximal effect
# In short: as §4
# [18] = A CellTox Green Cytotoxicity Assay to monitor cytotoxicity in HEK293 cells - 16 hour (AID 1224888); settings: CellTox Green fluorescence; series mostly up to 76.8 µM; note: nearly all actives have a fitted effect of over 35% in size
# In short: as §2
# [19] = qHTS RealTime-Glo MT Cell Viability Assay in HepG2 cells - 0 hour (AID 1224889); settings: RealTime-Glo luminescence; series mostly up to 76.8 µM; note: nearly all actives have a fitted effect of over 50% in size; note: potency is the fitted concentration of half-maximal effect
# In short: as §6
# [20] = A CellTox Green Cytotoxicity Assay to monitor cytotoxicity in HEK293 cells - 24 hour (AID 1224875); settings: CellTox Green fluorescence; series mostly up to 76.8 µM; note: nearly all actives have a fitted effect of over 45% in size
# In short: as §2
compound,measurement,setting,value
CCCCC(CC)COC(=O)c1ccc(C(=O)OCC(CC)CCCC)c(C(=O)OCC(CC)CCCC)c1 (configuration not stated),Potency,[1],inactive
same,Potency,[2],inactive
same,Potency,[3],inactive
same,Potency,[4],inactive
same,max response,[5],0.196% (inactive) and 3.66% (inactive)
same,Potency,[6],inactive
same,Potency,[7],inactive
same,Potency,[8],inactive
same,Potency,[9],inactive
same,Potency,[10],inactive
same,Potency,[11],inactive
same,Potency,[12],inactive
same,Potency,[13],inactive
same,Potency,[14],inactive
same,Potency,[15],inactive
same,Potency,[16],inactive
same,Potency,[17],inactive
same,Potency,[18],inactive
same,Potency,[19],inactive
O=C(Nc1ccc(Br)cc1)c1cc(Br)cc(Br)c1O,Potency,[1],43.5 µM (active)
same,Potency,[2],38.9 µM (active) and inactive
same,Potency,[3],inactive
same,Potency,[4],inactive
same,Potency,[5],17.3 µM (active) and 19.5 µM (active)
same,Potency,[6],inactive and 43.6 µM (active)
same,Potency,[8],38.9 µM (active)
same,Potency,[9],19.4 µM (active) and 24.5 µM (active) and 23.9 µM (active)
same,Potency,[10],24.5 µM (active)
same,Potency,[11],38.9 µM (active) and inactive
same,Potency,[12],inactive and 43.6 µM (active)
same,Potency,[13],19.4 µM (active) and 27.5 µM (active) and 21.3 µM (active)
same,Potency,[14],inactive and 38.9 µM (active)
same,Potency,[15],inactive
same,Potency,[16],inactive
same,Potency,[17],inactive
same,Potency,[19],21.8 µM (active)
CCOP(=S)(OCC)O/N=C(\C#N)c1ccccc1,Potency,[1],inactive
same,Potency,[2],inactive
same,Potency,[3],inactive
same,Potency,[4],inactive
same,max response,[5],6.15% (inactive) and 1.47% (inactive)
same,Potency,[6],inactive
same,Potency,[7],inactive
same,Potency,[9],inactive
same,Potency,[10],inactive
same,Potency,[11],inactive
same,Potency,[12],inactive
same,Potency,[13],inactive
same,Potency,[14],inactive
same,Potency,[15],inactive
same,Potency,[16],inactive
same,Potency,[17],inactive
same,Potency,[18],inactive
same,Potency,[19],inactive
CCOc1cc(C=O)ccc1O,Potency,[1],inactive
same,Potency,[2],inactive
same,Potency,[3],inactive
same,Potency,[4],inactive
same,max response,[5],4.96% (inactive) and 4.75% (inactive)
same,Potency,[20],inactive
same,Potency,[7],inactive
same,Potency,[9],inactive
same,Potency,[10],inactive
same,Potency,[11],inactive
same,Potency,[12],inactive
same,Potency,[13],inactive
same,Potency,[14],inactive
same,Potency,[15],inactive
same,Potency,[16],inactive
same,Potency,[17],inactive
same,Potency,[18],inactive
same,Potency,[19],inactive
N#CC(Br)Br,Potency,[1],inactive
same,Potency,[2],inactive
same,Potency,[3],inactive
same,Potency,[4],inactive
same,max response,[5],-17% (inactive) and 1.39% (inactive)
same,Potency,[20],inactive
same,Potency,[7],inactive
same,Potency,[8],inactive
same,Potency,[9],inactive
same,Potency,[10],inactive
same,Potency,[11],inactive
same,Potency,[12],inactive
same,Potency,[13],inactive
same,Potency,[14],inactive
same,Potency,[15],inactive
same,Potency,[16],inactive
same,Potency,[17],inactive
same,Potency,[18],inactive
same,Potency,[19],inactive
CN(C)C(=O)Nc1ccc(Cl)cc1,Potency,[1],inactive
same,Potency,[2],inactive
same,Potency,[3],inactive
same,Potency,[4],inactive
same,max response,[5],-3.64% (inactive) and -10.5% (inactive)
same,Potency,[6],inactive
same,Potency,[7],inactive
same,Potency,[8],inactive
same,Potency,[9],inactive
same,Potency,[11],inactive
same,Potency,[12],inactive
same,Potency,[13],inactive
same,Potency,[14],inactive
same,Potency,[15],inactive
same,Potency,[16],inactive
same,Potency,[17],inactive
same,Potency,[18],inactive
same,Potency,[19],inactive
O=C(O)C(F)(F)C(F)(F)C(F)(F)C(F)(F)C(F)(F)C(F)(F)C(F)(F)F,Potency,[1],inactive
same,Potency,[2],inactive
same,Potency,[3],inactive
same,Potency,[4],inactive
same,max response,[5],-9.47% (inactive) and 7.44% (inactive)
same,Potency,[20],inactive
same,Potency,[7],inactive
same,Potency,[8],inactive
same,Potency,[9],inactive
same,Potency,[10],inactive
same,Potency,[11],inactive
same,Potency,[12],inactive
same,Potency,[13],inactive
same,Potency,[14],inactive
same,Potency,[15],inactive
same,Potency,[16],inactive
same,Potency,[17],inactive
same,Potency,[18],inactive
same,Potency,[19],inactive
CCCCN(CC)c1c([N+](=O)[O-])cc(C(F)(F)F)cc1[N+](=O)[O-],Potency,[1],inactive
same,Potency,[2],inactive
same,Potency,[3],inactive
same,Potency,[4],inactive
same,max response,[5],-1.03% (inactive) and 20.2% (inactive)
same,Potency,[6],inactive
same,Potency,[7],inactive
same,Potency,[8],inactive
same,Potency,[9],inactive
same,Potency,[11],inactive
same,Potency,[12],inactive
same,Potency,[13],inactive
same,Potency,[14],inactive
same,Potency,[15],inactive
same,Potency,[16],inactive
same,Potency,[17],17.7 µM (active)
same,Potency,[18],inactive
same,Potency,[19],inactive
NNC(N)=S,Potency,[1],inactive
same,Potency,[2],inactive
same,Potency,[3],inactive
same,Potency,[4],inactive
same,max response,[5],1.23% (inactive) and 8.52% (inactive)
same,Potency,[20],inactive
same,Potency,[7],inactive
same,Potency,[8],inactive
same,Potency,[9],inactive
same,Potency,[10],inactive
same,Potency,[11],inactive
same,Potency,[12],inactive
same,Potency,[13],inactive
same,Potency,[14],inactive
same,Potency,[15],inactive
same,Potency,[16],inactive
same,Potency,[17],inactive
same,Potency,[18],inactive
same,Potency,[19],inactive
C=C(C)C(=O)OCC1CO1 (configuration not stated),Potency,[1],inactive
same,Potency,[2],inactive
same,Potency,[3],inactive
same,Potency,[4],inactive
same,max response,[5],9.74% (inactive) and -15.3% (inactive)
same,Potency,[6],inactive
same,Potency,[7],inactive
same,Potency,[8],inactive
same,Potency,[9],inactive
same,Potency,[11],inactive
same,Potency,[12],inactive
same,Potency,[13],inactive
same,Potency,[14],inactive
same,Potency,[15],inactive
same,Potency,[16],inactive
same,Potency,[17],inactive
same,Potency,[18],inactive
same,Potency,[19],inactive
NNC(=S)NN,Potency,[1],inactive
same,Potency,[2],inactive
same,Potency,[3],inactive
same,Potency,[4],inactive
same,max response,[5],7.14% (inactive) and 10.3% (inactive)
same,Potency,[20],inactive
same,Potency,[7],inactive
same,Potency,[9],inactive
same,Potency,[11],inactive
same,Potency,[12],inactive
same,Potency,[13],inactive
same,Potency,[14],inactive
same,Potency,[15],inactive
same,Potency,[16],inactive
same,Potency,[17],inactive
same,Potency,[18],inactive
same,Potency,[19],inactive
COP(=S)(OC)Oc1cc(Cl)c(Cl)cc1Cl,Potency,[1],inactive
same,Potency,[2],inactive
same,Potency,[3],inactive
same,Potency,[4],inactive
same,max response,[5],-10.5% (inactive) and -1.54% (inactive)
same,Potency,[6],inactive
same,Potency,[7],inactive
same,Potency,[9],inactive
same,Potency,[11],inactive
same,Potency,[12],inactive
same,Potency,[13],inactive
same,Potency,[14],inactive
same,Potency,[15],inactive
same,Potency,[16],inactive
same,Potency,[17],inactive
same,Potency,[18],inactive
same,Potency,[19],inactive
